The values below come from PubChem BioAssay (EPA / NIEHS).

Molecules are shown by their SMILES. Inconclusive results are not listed. Calls of active or inactive are those of the source. Rule for the calls: active = hit-call score of the fitted dose curve at least 0.9, where 1 is the maximum; inconclusive = response in the unintended direction; inactive = score below 0.9.

The target in assay [1] is Cellular tumor antigen p53 (Homo sapiens) (UniProt P04637). The assay is described as follows: TOX21_p53_BLA_p3_ratio: Tox21 HCT-116 p53 Agonism Beta-lactamase Assay, Ratio, Phase 3 (AID 2283596). In short, it runs like this:
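Cells were seeded at 4000/well, rested 5 h at 37C, then dosed with DMSO compound solutions (217-fold dilution) for 16 h. CCF4-AM substrate was loaded for 2 h at room temperature, and the 460/530 nm emission ratio was fitted for gain of signal versus DMSO.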

Assay [2] in a line: TOX21_p53_BLA_p4_viability: Viability Assessment in the Tox21 HCT-116 p53 Agonism Beta-lactamase Assay, Phase 4 (AID 2283597).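 Note: hits lower the luminescence signal meaning cytotoxicity.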 The gist of the method:
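ATP content by CellTiter-Glo luminescence, 30 min RT, read after the beta-lactamase ratio step. Cells: HCT116, 4000/well, compound added after 5 h, exposure 16 h at 37C. Signal loss = reduced viability.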

For assay [3], the target named is Cellular tumor antigen p53 (Homo sapiens) (UniProt P04637). The assay is described as follows: TOX21_p53_BLA_p5_ratio: Tox21 HCT-116 p53 Agonism Beta-lactamase Assay, Ratio, Phase 5 (AID 2283599). In short, it runs like this:
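HCT-116 cells carrying a p53-inducible beta-lactamase reporter were seeded at 4000 cells/well and dosed after 5 h with compound in DMSO (217-fold dilution). After 16 h at 37C, CCF4-AM substrate was added for 2 h, and the 460/530 nm emission ratio was scored as gain-of-signal versus DMSO.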

Assay [4] can be described thus: TOX21_p53_BLA_p5_viability: Viability Assessment in the Tox21 HCT-116 p53 Agonism Beta-lactamase Assay, Phase 5 (AID 2283600). In short, it runs like this:
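ATP luminescence (CellTiter-Glo, 30 min, RT) served as the viability read-out, with loss of signal indicating cytotoxicity. Compounds in DMSO were pinned at a 217-fold dilution onto 4000 cells/well and incubated 16 h, 37C.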

Assay [5] has as its target Cellular tumor antigen p53 (Homo sapiens) (UniProt P04637). Nature of the assay: TOX21_p53_BLA_p4_ratio: Tox21 HCT-116 p53 Agonism Beta-lactamase Assay, Ratio, Phase 4 (AID 2283601). The gist of the method: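 HCT116 cells carrying an inducible beta-lactamase reporter were plated at 4000 cells/well, rested 5 h, then exposed to compounds in DMSO (217-fold dilution) for 16 h at 37C. CCF4-AM substrate was loaded 2 h at room temperature; 460/530 nm emission ratio scored gain-of-signal versus DMSO.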

Assay [6] is described as follows: Tanguay_ZF_120hpf_MORT_legacy: (Legacy) Oregon State University Tanguay Lab 120 Hour Post-fertilization zebrafish Assay for Mortality (AID 2283633).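 For AC50: fitted as increase in binary mortality versus DMSO negative control.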 In short, it runs like this: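 Brightfield scoring of embryo death (binary) at 24 and 120 hpf; static exposure 6–120 hpf, 28C, sealed and foil-covered. Pronase-dechorionated 5D wild-type larvae, single embryo per well. DMSO 0.64% v/v; trimethyltin chloride 5uM positive control.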

Assay [7] can be described thus: Tanguay_ZF_120hpf_YSE_legacy: (Legacy) Oregon State University Tanguay Lab 120 Hour Post-fertilization zebrafish Assay for Yolk Sac Edema (AID 2283634).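 For AC50: actives raise the incidence of yolk sac edema above the DMSO baseline.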 The gist of the method:
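Binary brightfield scoring of yolk sac edema at 120 hpf; DMSO baseline, gain-of-signal fitting. Dechorionated 5D larvae, one per well, static exposure 6–120 hpf, 28C, 0.64% DMSO. Dead embryos not scored.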

Assay [8] in a line: Tanguay_ZF_120hpf_AXIS_legacy: (Legacy) Oregon State University Tanguay Lab 120 Hour Post-fertilization zebrafish Assay for Body Axis Malformation (AID 2283635).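 For AC50: potency for an increased fraction of larvae scored with body axis malformation.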 The gist of the method:
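Embryos: 5D wild-type, pronase-dechorionated 4 hpf; static exposure 6–120 hpf, 28C, sealed, dark, 1 embryo/well, 0.64% DMSO. 120 hpf axis malformation scored present/absent; dead embryos excluded. Analysed as gain of signal vs DMSO.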

A short description of assay [9]: Tanguay_ZF_120hpf_EYE_legacy: (Legacy) Oregon State University Tanguay Lab 120 Hour Post-fertilization zebrafish Assay for Eye Malformation (AID 2283636).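 Note: binary presence or absence of eye malformation scored by brightfield in 120 hpf larvae.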 The gist of the method:
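Static waterborne exposure of dechorionated zebrafish embryos (strain Tropical 5D), 6 to 120 hpf, sealed plates at 28C, 0.64% DMSO vehicle. Eye malformation is scored as a binary endpoint, with gain of signal analysed relative to DMSO.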

Assay [10] in a line: Tanguay_ZF_120hpf_SNOU_legacy: (Legacy) Oregon State University Tanguay Lab 120 Hour Post-fertilization zebrafish Assay for Snout Malformation (AID 2283637). The gist of the method:
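Dechorionated zebrafish, individually housed from 6 hpf in covered, sealed wells at 28C with 0.64% DMSO vehicle, were examined at 120 hpf for snout malformation. Responses were binary and analysed positive-direction relative to DMSO.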

Sequence of Cellular tumor antigen p53 (Homo sapiens) (P04637 whole entry, looked up): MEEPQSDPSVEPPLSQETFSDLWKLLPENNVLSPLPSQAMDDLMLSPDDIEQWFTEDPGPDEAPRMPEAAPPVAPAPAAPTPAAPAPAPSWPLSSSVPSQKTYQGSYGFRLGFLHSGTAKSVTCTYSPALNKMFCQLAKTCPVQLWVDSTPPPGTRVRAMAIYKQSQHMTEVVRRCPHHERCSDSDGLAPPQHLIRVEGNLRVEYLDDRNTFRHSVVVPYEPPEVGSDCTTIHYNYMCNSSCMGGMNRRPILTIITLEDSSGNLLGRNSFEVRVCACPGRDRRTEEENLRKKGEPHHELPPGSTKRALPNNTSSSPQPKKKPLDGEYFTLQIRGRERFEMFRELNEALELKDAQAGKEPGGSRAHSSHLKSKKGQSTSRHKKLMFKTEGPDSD

Consider `CS(=O)(=O)c1ccc(C(=O)C2C(=O)CCCC2=O)c([N+](=O)[O-])c1`, for which the outcome in assay [1], in assay [2], in assay [3], in assay [4], in [5] and in assay [6] was inactive. The call in assay [7], in assay [8], in assay [9] and in [10] was inactive.
Turning to `OC(c1ccc(Cl)cc1)(c1ccc(Cl)cc1)C(Cl)(Cl)Cl`, the concentration at half-maximal activity (AC50) in [1] is 49.6 µM (active); in [2], 86.7 µM (active); in assay [3] it was 89.8 µM (active); in assay [4], 71 µM (active). Moreover, the result in assay [5], in assay [6] and in assay [10] was inactive.
Regarding `CC(C)N1C(=O)c2ccccc2NS1(=O)=O`, the result in assay [1], in [2], in [3], in assay [4], in assay [5] and in [6] was inactive. Moreover, the compound was called inactive in [8], in [9] and in assay [10].
Regarding `CCOC(=O)C(C)OC(=O)c1cc(Oc2ccc(C(F)(F)F)cc2Cl)ccc1[N+](=O)[O-]` (stereo unspecified), the outcome in assay [1], in assay [2], in assay [3], in assay [4], in assay [5] and in assay [6] was inactive. The call in assay [7], in [8] and in [9] was inactive.
On to `CC(C)Oc1cccc(NC(=O)c2ccccc2C(F)(F)F)c1`, for which the outcome in assay [1], in assay [2], in assay [3], in assay [4], in assay [5] and in [6] was inactive. In addition, the compound was called inactive in [8]. For the same compound, the AC50 was 48.7 µM (active) in assay [7], 15.5 µM (active) in assay [9] and 50.4 µM (active) in assay [10].
On to `COCC(C)N(C(=O)CCl)c1c(C)csc1C` (stereo unspecified), for which the result in assay [1], in assay [2], in [3], in [4] and in assay [5] was inactive. Besides, the AC50 in assay [6] was 36.4 µM (active); in assay [7] it was 18.3 µM (active); in assay [8], 27.3 µM (active); in assay [9], 24.8 µM (active); in [10], 8.23 µM (active).
On to `Nc1c(Cl)c(Cl)nc(C(=O)O)c1Cl`, for which the outcome in assay [1], in assay [2], in [3], in assay [4], in assay [5] and in assay [6] was inactive.
On to `CNC(=O)N(C)c1nnc(C(C)(C)C)s1`, for which the result in assay [1], in [2], in assay [3], in assay [4], in assay [5] and in assay [6] was inactive. For the same compound, the compound was called inactive in [9] and in [10].
In the case of `CC(C)C1(C)N=C(c2ncccc2C(=O)O)NC1=O` (stereo unspecified), the result in [1], in assay [2], in [3], in assay [4], in assay [5] and in [6] was inactive. In addition, the result in [7], in assay [8], in assay [9] and in [10] was inactive.
`O=C(Nc1ccccc1-c1ccc(Cl)cc1)c1cccnc1Cl`: the result in assay [1], in [2], in [3], in assay [4], in assay [5] and in [6] was inactive. Besides, the result in assay [7], in assay [8], in assay [9] and in [10] was inactive.
Take `Cc1c(COC(=O)[C@@H]2[C@H](/C=C(\Cl)C(F)(F)F)C2(C)C)cccc1-c1ccccc1`: the result in assay [1], in assay [2], in [3], in assay [4], in assay [5] and in assay [6] was inactive. The compound was called inactive in [7], in assay [8], in assay [9] and in [10].
For the compound `Cc1ccc(N=CN(C)C=Nc2ccc(C)cc2C)c(C)c1`, the outcome in assay [1], in assay [2], in assay [3], in assay [4], in assay [5] and in assay [6] was inactive. The result in assay [7], in assay [8], in [9] and in assay [10] was inactive.
Turning to `COCC(=O)N(c1c(C)cccc1C)C(C)C(=O)OC` (stereo unspecified), the result in assay [1], in [2], in assay [3], in [4], in assay [5] and in [6] was inactive. The result in assay [7], in assay [8] and in assay [10] was inactive.
`COC(=O)c1c(C(F)F)nc(C(F)(F)F)c(C2=NCCS2)c1CC(C)C`: the result in [1], in assay [2], in assay [3], in assay [4], in [5] and in assay [6] was inactive. Further, the compound was called inactive in assay [7], in assay [8] and in [10].
With `COP(=S)(OC)Oc1ccc([N+](=O)[O-])c(C)c1`, the outcome in assay [1], in [2], in [3], in [4], in assay [5] and in assay [6] was inactive. The outcome in assay [7], in assay [8], in [9] and in [10] was inactive.
For the compound `CN=C=S`, the result in assay [1], in assay [2], in assay [3], in [4], in assay [5] and in [6] was inactive. Also, the compound was called inactive in assay [7], in assay [8] and in [9].
`Cn1c(-c2ccccc2)cc(-c2ccccc2)[n+]1C`: the result in assay [1], in [2], in assay [3], in assay [4], in [5] and in assay [6] was inactive. In addition, the compound was called inactive in assay [7], in [8], in assay [9] and in assay [10].

Broadly, the AC50 is the concentration at which the activity in the assay is half-maximal.
